# In the library only some 21% were active in any assay of this set; here they are far more common.
# NS1 inh – blocks influenza NS1 protein function. AID 2326. actives 0.4% (n = 270,000). Potency, µM (top dose mostly 46.1 µM), inactives show top-dose activity, positive = more growth; further: potency means the concentration at half of the fitted maximal effect; actives are rising curves; nearly all actives have a fitted effect of over 50% in size
#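 Read-out: OD600 growth recovery of NS1-expressing budding yeast. Cells grown overnight at 30C in -URA glucose medium, washed, resuspended and diluted 1:100 in 2% galactose assay medium, pH 6.0. Same strain lacking NS1 served as positive control.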
# Pf growth 48h – P. falciparum growth inhibition at 48 hours (one generation). actives 5.9% (n = 310,000). P. falciparum luciferase growth in erythrocytes, 48 h. Potency, µM (titrated, usually from 28.7 µM), inactives show at the highest dose activity change, negative = inhibition, actives largely listed as inhibitors; active means well fitted inhibition curve with a large enough effect; inconclusive means small, poorly fitted or top-dose-only effect, or another doubt; inactive means no such curve, though single readings can be large or run the other way; further: potency means the concentration at half of the fitted maximal effect; on the % scale 0 is the no-effect control and ±100 the full control effect
#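 Cell-based growth assay: transgenic P. falciparum expressing firefly luciferase, cultured in red cells within RPMI 1640 containing 0.5% w/v Albumax, 24 mM bicarbonate and gentamycin. A drop in luciferase activity indicates inhibition.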
# Cycloheximide cs – counter-screen hit for Shiga toxin inhibitors, cycloheximide. cell reporter, cycloheximide protein synthesis inhibition counterscreen. max response, %. actives 12% (n = 300,000); in the data active means max response mostly above about 13%, no sharp cut-off; inactive means mostly below about 14%; further: read at 38.3 µM for the half of the compounds with a filed dose; 0% is about no effect
# Pf growth 96h – P. falciparum growth inhibition at 96 hours | P. falciparum luciferase reporter growth, 96 h | Potency, µM (highest dose often 28.7 µM), inactives show at the highest dose activity change, negative = inhibition, usual class: inhibitors | actives 6.9% (n = 320,000) | AID 504834; active means well fitted inhibition curve with a large enough effect; inconclusive means small, poorly fitted or top-dose-only effect, or another doubt; inactive means no such curve, though single readings can be large or run the other way; further: potency means the concentration at half of the fitted maximal effect; on the % scale 0 is the no-effect control and ±100 the full control effect
#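 Parasite growth measured via integrated firefly luciferase reporter in P. falciparum. Infected erythrocytes at 2% hematocrit, 0.05% parasitemia final were treated 96 hours at 37 C under 5% CO2, and luminescence was read.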
# SARS PLpro yeast – inhibitors of SARS-CoV papain-like protease in yeast; S. cerevisiae expressing SARS-CoV PLpro, growth rescue; Potency, µM (doses to about 32.9 µM), inactives show at the top dose activity, positive = growth rescue, hits mostly activators; actives 0.19% (n = 330,000); further: potency means the concentration at half of the fitted maximal effect; 0% is about no effect; nearly all actives have a fitted effect of over 55% in size
# Shiga inhibitor – inhibitors of Shiga toxin in Vero cells | Vero cells, Shiga toxin protein synthesis inhibition reporter | inhibition, % at 38.7 µM | actives 9.2% (n = 290,000) | AID 2315; in the data active means inhibition mostly above about 28%, no sharp cut-off; inactive means mostly below about 43%; further: 0% is about no effect
# * marks the source's active call; other numbers are inactive results; i = inactive; ? = inconclusive; · = no result shown. Unless noted, the call rests on the fitted dose curve.
SMILES,NS1 inh,Pf growth 48h,Cycloheximide cs,Pf growth 96h,SARS PLpro yeast,Shiga inhibitor
O=c1[nH]c(O)c(N=Nc2ccc3c(c2)OCCO3)c(=O)[nH]1,·,492.7%,31.8*,i,3.0%,88.1*
O=C(c1ccc2c(c1)OCO2)N1CCCCC1,·,·,6.8,·,·,-2.0
CC(=O)OCC1(C)CN(c2ccccc2)NC1=O (stereo not drawn),·,30.1%,10.4,108.6%,-2.8%,4.7
O=C(CNC(=O)c1ccccc1Br)N/N=C/c1cccnc1,3.3%,19.6%,-1.3,20.3%,4.5%,22.2
CN(CCc1ccccn1)c1ccc2c(c1)C(=O)c1ccccc1-2,-30.8%,·,·,·,·,·
COc1cccc(CN2CCC(Oc3ccc(C(=O)NCc4ccccn4)cc3)CC2)c1O,-13.8%,?,-1.0,6.57µM*,4.7%,-4.4
Clc1ccc(COc2ccccc2CNCc2cccnc2)cc1,-9.9%,·,-4.9,4.65µM*,5.2%,-12.7
O=C(CC1CCCCC1)NCc1ccc(Cl)cc1,7.0%,47.9%,27.2*,?,1.6%,·
O=C(CCCNC(=O)c1ccc(Cl)cc1)NCc1ccccc1Cl,-1.7%,·,-2.3,11.8%,2.3%,7.2
C/C(CC(=O)Nc1ccccn1)=N\NC(=O)c1ccc(C)cc1,0.0%,36.2%,18.4*,i,1.6%,56.8
CCCC[C@@H]1CNCCN1CCCc1cc(OC)c(OC)c(OC)c1,·,?,·,84.2%,0.6%,·
COc1ccc(C(=O)c2ccc([N+](=O)[O-])cc2)cc1S(=O)(=O)N1CCC(C(=O)O)CC1,-6.3%,8.4%,0.9,24.9%,16.3%,-11.5
CCC(=O)N1CCc2cc(S(=O)(=O)N3CCN(c4cc(C)ccc4C)CC3)ccc21,-0.6%,-11.5%,14.9,10.4µM*,8.2%,-4.7
COc1ccc(CSCC(=O)Nc2ccc(S(=O)(=O)N3CCCCCC3)cc2)cc1,4.9%,?,-4.4,?,-20.4%,-6.3
Cc1cccc(C(=O)OC(C)CN2CCOCC2)c1 (stereo not drawn),·,5.6%,27.7*,9.28µM*,-3.6%,68.7
Cc1ccc(-c2nnc(NC3CCCC3)s2)cc1,-1.7%,199.8%,53.8*,-5.6%,-2.5%,52.7*
COc1ccccc1C(=O)Nc1cc2ccccc2oc1=O,?,·,18.7*,52.5%,3.8%,43.3*
O=C(CSc1nc2cc(Cl)ccc2o1)NCCc1ccccc1,-14.7%,-6.2%,-2.3,-15.2%,-15.8%,-23.9
Nc1nonc1C(=O)N/N=C/c1cc2c(cc1Br)OCO2,0.6%,22.6%,8.8,46.0%,-4.2%,-22.2
O=C(Nc1ccccc1)N(C1=NCCCCS1)c1cccc2ccccc12,-9.2%,34.4%,45.8*,45.2%,-2.0%,76.0
Cc1ccccc1C(=O)NCC(c1ccco1)N1CCc2ccccc2C1 (stereo not drawn),·,-22.6%,·,-2.1%,5.1%,·
O=c1cc(-c2ccco2)oc2ccc(Cl)cc12,-14.1%,40.0%,0.6,-4.0%,-2.1%,28.3
COc1cc(C(=S)N2CCOCC2)cc(OC)c1OS(=O)(=O)c1ccc(NC(C)=O)cc1,-8.9%,0.1%,-3.6,13.1µM*,1.5%,-15.9
Oc1ccc(-c2csc(-c3c[nH]c4ccccc34)n2)c(O)c1,-21.8%,156.3%,70.0*,180.3%,-42.9%,60.0*
Cc1cc(/C=C\c2ccccc2)nc2ccccc12,-42.0%,30.1%,30.3*,1.9%,-4.2%,119.5*
SMILES,NS1 inh,Pf growth 48h,Cycloheximide cs,Pf growth 96h,SARS PLpro yeast,Shiga inhibitor
Cc1ccc(C(=O)CSc2nc(-c3ccccc3)cc(=O)[nH]2)cc1,6.0%,?,-1.5,-4.7%,0.9%,-7.3
CCC1CCCCN1C(=O)CSc1nnc(N)s1 (stereo not drawn),·,·,·,·,-0.3%,·
N#C/C(=C\c1c(N2CCCCC2)nc2ccccn2c1=O)S(=O)(=O)c1ccccc1,10.6%,-4.8%,-2.5,5.22µM*,0.9%,-12.9
Cc1cccc(C)c1NC(=O)C(c1cccs1)N(Cc1ccco1)C(=O)Cn1nnc2ccccc21 (stereo not drawn),-25.9%,6.57µM*,-2.7,·,4.0%,0.5
O=C(c1ccc(Oc2ccccc2)cc1)c1nc2c(n1O)CCCC2,-34.8%,·,21.1*,1.0%,-41.2%,46.5
O=C(NCc1cccs1)C1CCCN(c2nc3ccccc3o2)C1 (stereo not drawn),-36.4%,?,-1.5,5.22µM*,-14.4%,3.0

# Screening data from PubChem BioAssay.
